JMJD2A Tudor: qHTS Assay for Inhibitors of JMJD2A-Tudor Domain | Lysine-specific demethylase 4A (Homo sapiens), O75164 | AlphaScreen JMJD2A-Tudor / H3K4me3 peptide binding | Potency, µM (doses to about 114 µM), for the others: at the top dose activity change, negative = inhibition, hits mostly inhibitors | 390,000 tested, 4.4% active; also: % is scaled to controls: 0 for no effect and ±100 for the full control effect; nearly all actives have a fitted effect of over 50% in size
BAZ2B block: qHTS Assay for Inhibitors of BAZ2B | AlphaScreen BAZ2B-H3K14Ac peptide displacement | Potency, µM (highest dose often 114 µM), for the others: top-dose activity change, negative = inhibition, hits mostly inhibitors | 360,000 tested, 4.4% active | AID 504333, 2011; also: % is scaled to controls: 0 for no effect and ±100 for the full control effect; nearly all actives have a fitted effect of over 60% in size
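Inhibition is scored as reduced AlphaScreen emission. The BAZ2B/b-H3(5-23)K14Ac complex (50 nM each) in PBS pH 7.4, 0.01% Tween-20 meets compound (up to 110 uM) for 30 min at RT before bead addition.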
HP1b chromo inh: HTS for Inhibitors of HP1-beta Chromodomain Interactions with Methylated Histone Tails; AID 540317, 2011; AlphaScreen HP1-beta / biotin-H3K9me3 peptide binding; Potency, µM (highest dose often 114 µM), for the others: at the highest dose activity change, negative = inhibition, actives largely listed as inhibitors; 390,000 tested, 0.56% active; also: nearly all actives have a fitted effect of over 70% in size
Target sequence (P83916 whole entry, looked up): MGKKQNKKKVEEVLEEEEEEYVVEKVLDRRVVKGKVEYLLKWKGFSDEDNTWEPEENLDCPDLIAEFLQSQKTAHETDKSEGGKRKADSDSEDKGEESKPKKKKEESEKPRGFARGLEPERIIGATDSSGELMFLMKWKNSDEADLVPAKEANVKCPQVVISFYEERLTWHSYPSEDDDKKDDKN
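Compound inhibition of the preformed complex between 50 nM HP1-beta and 50 nM biotinylated H3K9me3 peptide was read by AlphaScreen. Buffer was PBS pH 7.4 with 0.01% Tween-20. Incubations ran 30 min at room temperature, with 10 ug/mL donor/acceptor beads.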
GLS inhibitor: qHTS for Inhibitors of Glutaminase (GLS). Glutaminase kidney isoform, mitochondrial (Homo sapiens), O94925. GLS enzymatic activity, qHTS titration. Potency, µM (top dose mostly 45.5 µM), without a hit: at the highest dose activity change, negative = inhibition, hits mostly inhibitors. 410,000 tested, 0.21% active; also: % is scaled to controls: 0 for no effect and ±100 for the full control effect
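Read-out is an Amplex red fluorescence increase coupled through glutamate oxidase and HRP, measured before and after 30 min room-temperature incubation. hKGA is in 45 mM KH2PO4 (pH 8.2) with 0.02% Tween-20; glutamine added as 1mM solution.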
L3MBTL1 block: qHTS Assay for the Inhibitors of L3MBTL1; Lethal(3)malignant brain tumor-like protein 1 (Homo sapiens), Q9Y468; AlphaScreen L3MBTL1–H3K9me1 peptide binding; Potency, µM (highest dose often 57.1 µM), inactives show at the highest dose activity, negative = inhibition, actives largely listed as inhibitors; 230,000 tested, 0.66% active; also: % is scaled to controls: 0 for no effect and ±100 for the full control effect; nearly all actives have a fitted effect of over 60% in size
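L3MBTL1 50 nM + b-AHA-H3(1-15)K9me1 75 nM, 30 min RT; compound added, 30 min RT; streptavidin donor/Ni-chelate acceptor beads 10 ug/mL each final, 30 min RT dark; AlphaScreen read.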
G9a block: qHTS Assay for Inhibitors of Histone Lysine Methyltransferase G9a; 350,000 tested, 8.8% active; Potency, µM (top dose mostly 102 µM), for inactives: at the top dose activity, negative = inhibition, most hits filed as inhibitors; Histone-lysine N-methyltransferase EHMT2 (Homo sapiens), Q96KQ7; G9a H3K9 monomethylation, AlphaScreen, 2 h; also: % is scaled to controls: 0 for no effect and ±100 for the full control effect; nearly all actives have a fitted effect of over 75% in size
Target sequence (Q96KQ7 913-1193 limits assumed): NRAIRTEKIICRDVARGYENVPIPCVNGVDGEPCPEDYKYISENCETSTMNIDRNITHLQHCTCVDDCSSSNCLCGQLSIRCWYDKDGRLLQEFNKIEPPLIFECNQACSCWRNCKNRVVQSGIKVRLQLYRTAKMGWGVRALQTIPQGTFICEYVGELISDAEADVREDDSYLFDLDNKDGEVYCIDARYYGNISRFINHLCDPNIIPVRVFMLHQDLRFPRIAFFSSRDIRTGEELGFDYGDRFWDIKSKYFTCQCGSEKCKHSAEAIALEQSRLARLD
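Chemiluminescent proximity detection of H3K9 monomethylation, read after 10 min bead incubation in the dark. Reaction: 20 nM G9a, 500 nM biotin-H3K9 peptide, 20 uM SAM cofactor, 2 h, room temperature, following 15 min enzyme-compound preincubation.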
An asterisk follows results filed as active; u = inconclusive; x = no result shown; [ ] = remark or other dose. Hits are enriched below; roughly 10% of the tested compounds scored in any of these assays. Calls follow the shape of the dose curve; as a rule, active = well fitted curve in the direction sought with a large enough effect; inconclusive = small, poorly fitted or top-dose-only effect, or another doubt; inactive = no such curve, though single readings can be large; an effect the other way counts as inactive or inconclusive. Potency is read from the fitted curve at half-maximal effect.

SMILES	JMJD2A Tudor	BAZ2B block	HP1b chromo inh	GLS inhibitor	L3MBTL1 block	G9a block
Cn1c(C(C#N)C(=O)c2sc3ccccc3c2Cl)nc2ccccc21 (stereo unspecified)	-24.5%	8.0%	33.3%	-5.9%	-3.9%	18.9%
Cc1ccc(S(=O)(=O)N2CCN(CCC#N)CC2)cc1	3.55µM*	20µM*	44.7µM*	63.4%	u	7.08µM*
CCN(CCCNC(=O)C1CCN(S(=O)(=O)c2c(C)[nH]c(=O)[nH]c2=O)CC1)c1cccc(C)c1	-14.8%	-8.1%	33.1%	-5.0%	x	50.1µM*
Cc1ccc(Cl)cc1NC(=O)Cn1c(=O)n(CCCS(=O)(=O)C2CCCCC2)c(=O)c2ccccc21	-20.2%	u	5.1%	4.4%	x	-2.6%[59 µM]
CC(C)(C)c1ccc(-c2nc(C#N)c(NCc3ccncc3)o2)cc1	79.4µM*	79.4µM*	-19.1%	-1.1%	-9.6%	20µM*
Cc1ccc(NC(=S)NNc2ccc([N+](=O)[O-])cc2S(=O)(=O)Nc2ccccc2C(=O)O)cc1C	50.1µM*	11.2µM*	u	u	-21.6%	11.2µM*
C=CCOc1ccccc1C1C2=C(CC(C)(C)CC2=O)Nc2c1c(=O)n(C)c(=O)n2C (stereo unspecified)	-16.9%	5.3%	7.8%	35.4%	5.0%	-10.3%[2.33 µM]
CCOC(=O)c1[nH]c(C)c(CCC(=O)Nc2ccccc2C(=O)OC)c1C	-25.0%	2.7%	9.1%[57 µM]	-11.9%	x	-2.9%[59 µM]
O=C(CCc1nnc(Cc2ccc3c(c2)OCO3)o1)NCc1nc2ccccc2s1	-22.7%	1.5%	52.9%	-6.6%	-0.5%	44.7µM*
COc1cc(C2CC(=O)Nc3cc4c(cc32)OCO4)cc(OC)c1O (stereo unspecified)	-19.5%	-27.9%	7.8%	8.1%	x	u
NC(=O)CC(NC(=O)c1ccc(Br)cc1)c1ccc(NCc2ccc(F)c(F)c2)c([N+](=O)[O-])c1 (stereo unspecified)	-25.5%	-28.4%	11.4%	5.6%	x	u
c1ccc(-n2ncc3c(NCCN4CCCCC4)ncnc32)cc1	3.7%	u	35.6%	3.0%	1.5%	44.7µM*
CC(=O)Nc1ccc(NC(=O)C(C)Sc2nc3nc(C)cc(C)n3n2)cc1 (stereo unspecified)	-4.8%	4.1%	23.0%	-4.2%	4.4%	10.3%[0.501 µM]
CCCSc1nnc(NC(=O)CSc2nc3[nH]c(=O)cc(O)c3s2)s1	-23.5%	-30.7%	37.4%	-1.4%	-18.5%	u
COc1ccc(-c2cc3nc(C)c(CCC(=O)Nc4ccc(F)cc4F)c(C)n3n2)c(OC)c1	-6.7%	-1.1%	34.3%	-3.1%	x	3.6%[59 µM]
CNC(=O)[C@H]1O[C@@H](n2cnc3c(NCc4ccc(N)cc4)ncnc32)[C@H](O)[C@H]1O	x	x	x	x	x	46.1%[12.7 µM]
Cc1cc(OCCN2CCOCC2)ccc1C(C)C	14.1µM*	50.1µM*	u	6.4%	x	-50.8%[2.33 µM]
CCCCn1c(NC(=O)c2ccccc2)c(C#N)c2nc3ccccc3nc21	-16.3%	-6.6%	79.0%	25.7%	-17.3%	80.9%
COC(=O)c1ccccc1NC(=O)c1noc2c1CSc1ccccc1-2	24.8%	40.5%	79.9%	1.5%	x	u
Nc1c(Cl)cc2c(c1Oc1ccccc1)C(=O)c1ccccc1C2=O	-33.7%	u	-14.2%	2.1%	x	10µM*
Cc1ccccc1Oc1nc2c(c(=O)n(C)c(=O)n2C)n1Cc1ccc(Br)cc1	-7.6%	-11.4%	32.3%	-9.4%	x	-50.5%[59 µM]
O=C(CSc1nnc(NC2CC2)s1)Nc1ccc(N2CCOCC2)cc1	-10.7%	1.6%	27.4%	17.8%	-2.5%	10.7%[2.33 µM]
COc1ccc(CCNC(=O)c2cnn(-c3ccc(C)c(C)c3)c2NC(=O)c2ccco2)cc1OC	-10.9%	-0.8%	2.5%	0.2%	x	7.3%[59 µM]
CCN1CCN(c2cc(C)c3cc(NC(=S)N4CCOCC4)ccc3n2)CC1	-13.2%	-25.5%	10.8%[57 µM]	41.7%	x	39.8µM*
NC(=O)C1CCN(C(=S)c2ccc(-c3ccc(Br)cc3)o2)CC1	-11.3%	-15.4%	-6.1%	-11.7%	x	35.5µM*
SMILES	JMJD2A Tudor	BAZ2B block	HP1b chromo inh	GLS inhibitor	L3MBTL1 block	G9a block
Oc1c(CN2CCOCC2)cc(CN2CCOCC2)c(O)c1CN1CCOCC1	7.94µM*	x	8.91µM*	27.2%	x	x
COc1ccc(NC(=S)N/C(=N/S(=O)(=O)c2ccc(C)cc2)c2ccccc2)cc1	-6.2%	-17.2%	3.5%	5.3%	-3.9%	u
CC(C)CN1C(=O)c2ccccc2C1(O)Cc1ccccc1 (stereo unspecified)	4.6%	21.3%	50.4%	3.5%	31.0%	8.91µM*
COc1ccc(N2CCN(CCC3Oc4cc([N+](=O)[O-])ccc4NC3=O)CC2)cc1 (stereo unspecified)	u	28.2µM*	u	29.0%	-20.9%	17.8µM*
Cc1nc2nc(CC(=O)O)[nH]n2c(=O)c1[N+](=O)[O-]	17.8µM*	-15.8%	20.1%	-3.1%	8.6%	-12.3%[12.7 µM]
CCCn1c(-c2ccc(S(=O)(=O)N3CCOCC3)cc2)csc1=Nc1ccc(OCC)cc1	u	u	u	-0.1%	x	12.6µM*
CCN(CC)S(=O)(=O)c1cc(-c2ccc(=O)n(C(C)C(=O)Nc3cccc(C#N)c3)n2)ccc1C (stereo unspecified)	-21.9%	-18.6%	22.5%	0.9%	x	-7.0%[59 µM]
CC(NC(=O)CCCn1c(=O)c2cccn2c2cccnc21)c1ccccc1 (stereo unspecified)	-15.0%	-1.8%	15.5%	-10.0%	x	1.2%[59 µM]
Cc1ccc(NC(=O)C2CCN(S(=O)(=O)c3ccccc3)CC2)cc1	-1.7%	-16.2%	14.3%	0.0%	9.0%	u
COC(=O)c1cc(NC2(c3ccccc3)C(=O)c3ccccc3C2=O)cc(C(=O)OC)c1	-31.4%	-27.1%	19.6%	-8.4%	x	-36.4%[59 µM]
OC(CNCc1ccccn1)c1ccccc1 (stereo unspecified)	-7.4%[57.1 µM]	22.4µM*	60.0%	0.2%	-3.9%	u
O=C(CCCN1C(=O)CCC1=O)Nc1ccccc1F	-17.9%	u	5.3%	-1.4%	x	56.2µM*
O=C(c1cc(-c2ccccn2)nc2ccc(Cl)cc12)N1CCN(CCc2ccccc2)CC1	-19.6%	-10.2%	17.3%	1.1%	-12.6%	5.5%[59 µM]
NS(=O)(=O)c1ccc(N/N=C/c2ccc(C(=O)O)cc2)c([N+](=O)[O-])c1	-15.0%	u	31.5%	3.4%	0.5%	x
CC(=O)C1=C(O)C(=O)N(CO)C1c1ccccc1F (stereo unspecified)	u	u	21.0%	-1.8%	3.9%	56.2µM*
Cc1ccc(C)n1-c1c(C(=O)NCC(C)c2ccccc2)sc2ncccc12 (stereo unspecified)	-22.4%	-1.9%	20.0%[57 µM]	-1.8%	x	-27.3%[59 µM]
Cc1ccc(C)c(NS(=O)(=O)c2cc3c(cc2Cl)NC(=O)CO3)c1	u	u	-16.4%	4.7%	x	u
O=C(Nc1nnc(SCc2ccc(F)cc2)s1)C1Cc2ccccc2CN1C(=O)c1ccco1 (stereo unspecified)	-33.6%	-27.8%[57.1 µM]	28.1%	-5.3%	-16.9%	u
CCN1CCN(CCC2Oc3cc([N+](=O)[O-])ccc3NC2=O)CC1 (stereo unspecified)	-7.1%	-4.8%	47.9%	0.0%	-7.5%	u
